Values joined by “and” are separate entries in the source; they are usually repeats but may differ in a detail not shown here. Equal entries are not always repeated. This is part of a sample that, as a whole, favours compounds with a hit. Of some 79,000 tested, about 15% had one in any assay. Active and inactive are the calls of the source. Rule as the data show it: active = growth inhibition above about 70%; inactive = the rest.
Assay: NCI Yeast Anticancer Drug Screen. Data for the sgs1 mgt1 strain (AID 161);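 also: 0% = growth of cultures given vehicle only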
Conditions: S. cerevisiae sgs1 mgt1 strain, at 50.0 µM (retest, dose inferred, filed as 5.0), active compounds read high
How it was run: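 Genetically altered yeast, compound exposure, growth inhibition relative to vehicle.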

Which growth inhibition does the source give for `COC(COC(N)=O)C1=C(N2CC2)C(=O)C(C)=C(N2CC2)C1=O` (configuration not stated) here?
The growth inhibition was 99% (active).

With `Cc1nc(Cl)c(CBr)c(Cl)n1` as the molecule, how does the growth inhibition read?
The growth inhibition was 100% (active).

With `C[n+]1[se]nc2cc(C(=O)c3ccccc3)ccc21` (tested in a mixture with another compound) as the molecule, how does the growth inhibition read?
The growth inhibition was 99% (active).

For `O=C(O)c1ccccc1.[Ag]`, which growth inhibition is on record?
Its growth inhibition is 98% (active) and 99% (active).

For `CC(=O)[O-].O=C([CH-]C(=O)c1ccccc1)c1ccccc1.O=C([CH-]C(=O)c1ccccc1)c1ccccc1.[Sm+3]`, which growth inhibition is on record?
The growth inhibition was 50% (inactive).

With `CC(C)(Br)C(=O)C(Br)Br` as the molecule, how does the growth inhibition read?
The growth inhibition was 99% (active).

For `COC1(OC)C(Cl)=C(Cl)C(Cl)=C1Cl`, which growth inhibition is on record?
Its growth inhibition is 91% (active).

Which growth inhibition does the source give for `[C-]#[O+].[C-]#[O+].[Ir].[O-]c1ccc2ccccc2c1N=Nc1ccccc1` here?
The growth inhibition was 15% (inactive).

With `O=C(Nc1ccccc1)OC(C[N+](=O)[O-])C(Cl)(Cl)Cl` (configuration not stated) as the molecule, how does the growth inhibition read?
The growth inhibition was 99% (active).

Which growth inhibition does the source give for `O=c1c2ccccc2[se]n1-c1cccnc1` here?
Its growth inhibition is 21% (inactive).

With `[Pt].c1ccc(P(CCP(c2ccccc2)c2ccccc2)CCP(c2ccccc2)c2ccccc2)cc1` as the molecule, how does the growth inhibition read?
Its growth inhibition is 90% (active).

With `CC12CCC(C1)C(C)(C)C2OC(=O)c1ccccc1N` (configuration not stated) as the molecule, how does the growth inhibition read?
The growth inhibition was 56% (inactive).

For `CC(=O)[O][Hg][c]1cc2c(cc1O)Cc1cc([N+](=O)[O-])ccc1-2`, which growth inhibition is on record?
Its growth inhibition is 99% (active).

With `OC1(c2ccccc2)CC2CCC(C1)N2CCCC(O)(c1ccccc1)c1ccccc1` (configuration not stated) as the molecule, how does the growth inhibition read?
The growth inhibition was 44% (inactive).

For `ClC1=C(Cl)C(Cl)(Cl)SS1`, which growth inhibition is on record?
Its growth inhibition is 99% (active).

Which growth inhibition does the source give for `COC(=O)C(F)C(Br)C(=O)OC` (configuration not stated) here?
Its growth inhibition is 12% (inactive).

For `c1ccc2c(NCCCCCCNc3c4ccccc4nc4ccccc34)c3ccccc3nc2c1`, which growth inhibition is on record?
The growth inhibition was 83% (active).

Source: PubChem BioAssay (NCI)
